The entries come from a sample that favours hits as a whole.
LmPK inh: LmPK (Leishmania mexicana) enzyme inhibition | Q27686 | purified LmPK, Kinase-Glo ATP luminescence, 1 h | Potency, µM (doses to about 57.5 µM), without a hit: at the highest dose activity change, negative = inhibition, actives largely listed as inhibitors | 290,000 tested, 0.37% active | AID 1721; further: potency means the concentration at half of the fitted maximal effect; on the % scale 0 is the no-effect control and ±100 the full control effect
Target sequence (Q27686 whole entry, looked up): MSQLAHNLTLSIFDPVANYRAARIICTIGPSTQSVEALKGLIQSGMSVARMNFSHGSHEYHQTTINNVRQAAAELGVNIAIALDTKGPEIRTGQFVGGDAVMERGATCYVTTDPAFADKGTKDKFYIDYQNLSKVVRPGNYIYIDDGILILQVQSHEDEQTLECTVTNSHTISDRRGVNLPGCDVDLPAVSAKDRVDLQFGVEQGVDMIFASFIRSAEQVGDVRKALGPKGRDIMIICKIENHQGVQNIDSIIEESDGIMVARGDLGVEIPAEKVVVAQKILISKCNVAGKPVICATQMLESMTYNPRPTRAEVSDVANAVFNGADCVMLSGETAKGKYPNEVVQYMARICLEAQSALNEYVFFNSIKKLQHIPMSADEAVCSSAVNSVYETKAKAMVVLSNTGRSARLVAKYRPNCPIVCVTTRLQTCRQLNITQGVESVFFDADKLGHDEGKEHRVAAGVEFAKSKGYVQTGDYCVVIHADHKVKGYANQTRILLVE
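Kinase-Glo luminescence read after 1 h RT reaction of 0.1 nM LmPK with 0.5 mM PEP and 0.1 mM ADP. Activity scaled between uninhibited and enzyme-free controls.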
Sm TGR block: inhibitors of Schistosoma mansoni thioredoxin glutathione reductase; purified TGR, DTNB reduction, TNB absorbance 405 nm; Potency, µM (highest dose often 114 µM), for inactives: at the top dose activity change, negative = inhibition, actives largely listed as inhibitors; 360,000 tested, 3% active; further: potency means the concentration at half of the fitted maximal effect; on the % scale 0 is the no-effect control and ±100 the full control effect; nearly all actives have a fitted effect of over 60% in size
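Kinetic colorimetric format: TGR-catalysed, NADPH-driven DTNB reduction monitored via TNB absorbance. Enzyme dispensed at 20 nM; compound exposure 15 min at room temperature before reaction start.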
Cycloheximide cs: affects cycloheximide protein synthesis inhibition readout, counter-screen; cell reporter, cycloheximide protein synthesis inhibition counterscreen; max response, %; 300,000 tested, 12% active; AID 2314; in the data active means max response mostly above about 13%, no sharp cut-off; inactive means mostly below about 14%; further: read at 38.3 µM for the half of the compounds with a filed dose; 0% is about no effect
Tb PYK inh: T. brucei pyruvate kinase inhibition; Q57TT1; TbPYK enzyme, Kinase-Glo Plus ATP luminescence, 45 min; Potency, µM (titrated, usually from 76.8 µM), for the others: at the highest dose activity, negative = inhibition, usual class: inhibitors; 410,000 tested, 0.12% active; further: potency means the concentration at half of the fitted maximal effect; on the % scale 0 is the no-effect control and ±100 the full control effect; nearly all actives have a fitted effect of over 50% in size
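In this concentration-response screen, enzyme-free wells defined baseline while DMSO plates tracked drift. Each reaction combined TbPYK, substrate, compound and 130 uM ADP for 45 min at room temperature. Kinase-Glo Plus luminescence gave the signal.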
Shiga toxin inh: inhibitors of Shiga toxin in Vero cells | Vero cells, Shiga toxin protein synthesis inhibition reporter | inhibition, % at 38.7 µM | 290,000 tested, 9.2% active | AID 2315; in the data active means inhibition mostly above about 28%, no sharp cut-off; inactive means mostly below about 43%; further: 0% is about no effect
Giardia FBPA inh: inhibitors of Giardia lamblia fructose-1,6-bisphosphate aldolase; A8B2U2; purified Giardia FBPA; Potency, µM (titrated, usually from 59.6 µM), for inactives: at the highest dose activity, negative = inhibition, hits mostly inhibitors; 290,000 tested, 0.71% active; AID 2451; further: potency means the concentration at half of the fitted maximal effect; on the % scale 0 is the no-effect control and ±100 the full control effect; nearly all actives have a fitted effect of over 55% in size
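Giardia FBPA (40 nM reagent) was preincubated 10 min at RT with compound (up to 57.5 uM final), then substrate plus GAPDH/TPI/NAD/arsenate coupling system with diaphorase/resazurin was added; resorufin fluorescence (525/598 nm) was read after 20 min.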
Active calls of the source: *; ? = inconclusive; · = no result shown; + = active, no number; [ ] = remark or other dose. Unless noted, the call rests on the fitted dose curve; in most records, active means well fitted curve in the direction sought with a large enough effect; inconclusive means small, poorly fitted or top-dose-only effect, or another doubt; inactive means no such curve, though single readings can be large; an effect the other way counts as inactive or inconclusive.

SMILES	LmPK inh	Sm TGR block	Cycloheximide cs	Tb PYK inh	Shiga toxin inh	Giardia FBPA inh
O=C(Nc1nnc([C@@H]2C[C@H](O)[C@@H](CO)O2)s1)c1cccc(OC(F)(F)F)c1	·	·	·	-1%	·	·
CC(=O)c1ccc(N2C(=O)Nc3ccccc3S2(=O)=O)cc1	·	0%	·	-9%	·	·
COc1ccccc1NC(=O)Nc1ccccc1SC	1%	·	1	-4%	35	-21%
c1ccc(-c2cc3c(ccc4nonc43)nn2)cc1	0%	0%	18	-11%	-5	10%
COc1ccc(S(=O)(=O)N2CCN(Cc3cc(OC)c(O)c(OC)c3)CC2)cc1	-5%	3.5µM*	-1	-7%	-1	?
CC(C)(CO)NCc1cccc(OCc2ccc(Cl)cc2)c1	3%	2%	14	-7%	+	-9%
CCCn1c(=O)c2ccccc2n2c(SCc3nc4ccccc4s3)nnc12	-4%	-17%	31*	2%	142*	1%
O=C(Nc1ccccc1F)Nc1ccccc1OC(F)F	-5%	·	25*	0%	31	-9%
CC(=O)c1ccc(NC(=O)Nc2ccncc2)cc1	6%	8%	28*	0%	57*	0%
CCN(CCn1cccn1)C(=O)CCc1nnc(-c2ccccc2)o1	-6%	-30%	37*	-4%	57*	3%
S=C(NCc1ccco1)Nc1ccccc1Cl	-5%	7.9µM*	20*	-11%	33	-1%
CCCCC(Sc1nc2cc3c(cc2c(=O)n1CCCC(=O)NCc1ccc(OC)cc1)OCO3)C(=O)OCC (stereo not drawn)	·	1%	·	0%	·	·
COc1ccc(/C=C/C(=O)OCc2cc(=O)n3c(n2)sc2ccccc23)cc1	-2%	-3%	1	-2%	-9	2%
C/C(=N\OC(=O)c1ccc(Br)cc1)c1ccccn1	?	-8%	4	-9%	13	3%
CC(C)(C)c1ccc(S(=O)(=O)CCc2ccccn2)cc1	8%	-1%	27*	-5%	54*	14%
Cc1ccsc1/C=C(\CC(=O)O)c1nc2ccccc2o1	-5%	-15%	22*	2%	51*	·
CCOc1cc(/C=C2/C(=O)ON=C2C)cc(Br)c1O	-6%	-31%	-2	-20%	-8	-21%
CSc1nnc(-c2cc3c(s2)-c2ccccc2CC3)o1	-4%	-5%	25*	-5%	80*	-7%
S=C(NCc1ccccc1)NCc1ccccc1	2%	10%	-1	20%	31	-7%
Cc1ccc(C(C(=O)NCC2CCCO2)N(C(=O)c2snc(C(N)=O)c2N)c2ccc3c(c2)OCCO3)cc1 (stereo not drawn)	4%	5%	-3	4%	-4	-7%
COc1ccc(OC)c(/C=N/N=C(\N)c2nonc2N)c1	0%	0%	38*	-1%	59*	2%
O=C(NNC(=O)C1CCC1)c1ccccc1F	·	-4%	·	4%	·	·
O=C(c1ccc2c(c1)OCO2)N1CCCC1	1%	3%	9	2%	48	5%
COc1cc(/C=C(\C#N)c2nc3ccccc3[nH]2)ccc1OC(=O)c1ccco1	-2%	0%	48*	6%	43*	0%
COc1ccc2nc(NC(=O)c3cccc(-c4cc5ccccc5oc4=O)c3)sc2c1	3%	-6%	34*	-1%	43*	-1%
SMILES	LmPK inh	Sm TGR block	Cycloheximide cs	Tb PYK inh	Shiga toxin inh	Giardia FBPA inh
COc1ccc(-c2ccc(SCC(=O)c3ccc(F)cc3)nn2)cc1OC	-1%	1%	11	-4%	-4	-17%
COC(=O)c1cnn(-c2nc(-c3ccccc3)cs2)c1N	-5%	3%	42*	-2%	40*	-1%
O=C(Nc1ccc([N+](=O)[O-])cc1)Nc1ccc([N+](=O)[O-])cc1	·	·	·	-7%	·	·
C=CCn1c(COc2ccc3c(c2)CCCC3)nnc1SCC(=O)Nc1cccc(SC)c1	2%	31%	47*	-4%	58*	-3%
CN1OC[C@@H]2CN(S(=O)(=O)c3cc(Cl)cc(Cl)c3)[C@H](c3ccc(-c4ccc(C#N)cc4)cc3)C[C@@H]21	·	·	·	3%	·	·
CCNC(=S)Nc1ccc(Cl)cc1Cl	0%	45µM*	-3	-13%	35	-1%
CCCCc1ccc(Nc2ncnc3nc[nH]c23)cc1	8%	-15%	23*	-8%	28	0%
CCCCCOC(=O)Nc1nnc(CCC)s1	7%	1%	28*	2%	41	15%
O=C(N/N=C/c1cccs1)c1ccc(NC(=O)c2ccccc2Cl)cc1	0%	-1%	5	-5%	-6	5%
O=C(NCc1cccs1)c1noc2c1CCCC2	-4%	-1%	15*	6%	37	0%
COc1cc(CC(=O)N2CCN(S(=O)(=O)c3ccc(C)cc3)CC2)cc(OC)c1OC	·	·	·	0%	·	·
Cc1ccn2c(Nc3ccc(C(C)C)cc3)c(-c3cccs3)nc2c1	·	3%	·	1%	·	·
COc1ccc(CCN2CN(S(=O)(=O)c3ccc(OC)cc3)c3nc4ccccc4nc32)cc1	7%	1%	27*	8%	39*	-6%
Nc1nnc(SCc2ccc([N+](=O)[O-])cc2)s1	-4%	21%	8.0*	-6%	22	-6%
Clc1cc(NCc2cccs2)ccc1N1CCOCC1	-3%	45µM*	46*	-10%	57*	?
Cc1ccc2c(=O)cc(C(=O)Nc3c(C(=O)Nc4cccc(Cl)c4)oc4ccccc34)oc2c1	·	-1%	·	-1%	·	·
CC(C)(O)C#Cc1ccc(C(=O)NC2CCCCC2)s1	-6%	·	27*	1%	74*	0%
CCOC(=O)c1ccccc1NC(=O)c1sc2nc3n(c(=O)c2c1C)CCCC3	·	45µM*	·	-2%	·	·
O=C(N=Nc1ccc(NOC(=O)c2ccccc2Br)cc1)c1ccccc1O	?	?	6	·	18	?
Cn1ncc2c(Nc3ccc(Cl)cc3)ncnc21	6%	2%	32*	-1%	16	-8%
CCOc1ccc(OCC)c(Nc2cc(C)nc3nc(-c4ccco4)nn23)c1	·	?	·	-1%	·	·
COc1ccc(C(=O)N2CCC(n3c(C)nc4cc(F)ccc43)CC2)cc1	-3%	5%	-9	-1%	-19	2%
Cc1ccnc(NS(=O)(=O)c2cccs2)c1	-14%	40%	3	-4%	-16	-5%
Cc1ccccc1-c1nc(CS(=O)CC(=O)NC2CC2)c(C)o1 (stereo not drawn)	2%	?	9	0%	18	·

Source: PubChem (National Center for Advancing Translational Sciences (NCATS))
